High-throughput results from PubChem.
Y pestis TopoI – Yersinia pestis topoisomerase I inhibitors, primary screen, biochemical, cleavage product accumulation, plate reader, single point; DNA topoisomerase I (Yersinia pestis CO92); Y. pestis Topo-I cleavage product accumulation; activity, % at 10 µM; actives 0.064% (n = 360,000); in the data active = activity above about 50%, passing the limit was not always enough
Mtb FBA inh – Mtb FBA enzyme inhibitors, primary screen, biochemical, fluorescence, strain H37Rv; Fructose-bisphosphate aldolase (Mycobacterium tuberculosis (strain ATCC 25618 / H37Rv)), …; purified M. tuberculosis FBA, fluorescence read-out; inhibition, % at 1 µM; actives 2.3% (n = 360,000)
Target sequence (P9WQA3 whole entry, looked up): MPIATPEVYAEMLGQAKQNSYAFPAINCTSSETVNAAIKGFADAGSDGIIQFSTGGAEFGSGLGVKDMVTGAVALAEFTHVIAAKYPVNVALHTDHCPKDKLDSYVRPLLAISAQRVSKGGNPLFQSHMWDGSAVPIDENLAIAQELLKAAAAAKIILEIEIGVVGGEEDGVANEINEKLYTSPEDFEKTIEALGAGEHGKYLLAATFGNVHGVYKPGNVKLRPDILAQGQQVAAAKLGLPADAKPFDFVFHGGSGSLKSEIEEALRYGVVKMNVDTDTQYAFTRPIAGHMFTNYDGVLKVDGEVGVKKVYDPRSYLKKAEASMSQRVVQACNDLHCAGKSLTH
TcdB inh – TcdB glycohydrolase inhibitors, primary screen, biochemical, single point, plate reader. Toxin B (Clostridioides difficile), P18177. TcdB glycohydrolase enzymatic assay. AID 652162, 2013. actives 0.24% (n = 350,000). inhibition, % at 9.99 µM; in the data active = inhibition above about 10%
PrPC surface inh – inhibitors of human cell surface prion protein PrPC, primary screen, cell-based, TR-FRET. Major prion protein (Homo sapiens), P04156. TR-FRET read-out. inhibition, % at 13.8 µM. actives 0.43% (n = 370,000). AID 720596, 2013; in the data active = inhibition above about 24%
GDH-TPI counter-1 – GDH-TPI coupling enzyme inhibitors, primary screen, artefact control for M. tuberculosis FBA inhibitor project, biochemical, absorbance, full deck; GDH-TPI coupled enzyme counterscreen, NADH absorbance; inhibition, % at 4.8 µM; actives 1.2% (n = 360,000); AID 588335, 2011; in the data active = inhibition above about 30%
Mtb FBA inh conf – M. tuberculosis aldolase blockers, biochemical, fluorescence, strain H37Rv, confirmation; purified M. tuberculosis FBA, fluorescence read-out; inhibition, % at 1 µM; actives 78% (n = 5,600); AID 651616, 2012; shares compounds with Mtb FBA inh
GDH-TPI counter-2 – GDH-TPI coupling enzyme inhibitors, artefact control for M. tuberculosis FBA inhibitor project, biochemical, fluorescence, high throughput. shares compounds with Mtb FBA inh. GDH-TPI coupled enzyme counterscreen. inhibition, % at 1 µM. actives 81% (n = 5,600); in the data active = inhibition above about 10%
Numbers stand for hits; n = inactive; x = no result shown; + = active, no number. Hits are enriched below; roughly 3.2% of the tested compounds scored in any of these assays. Rule as the data show it, unless noted: active = inhibition above about 27%; inactive = the rest.

SMILES	Y pestis TopoI	Mtb FBA inh	TcdB inh	PrPC surface inh	GDH-TPI counter-1	Mtb FBA inh conf	GDH-TPI counter-2
COC(=O)c1cc2ccc(OC)cc2c2cc(OC)c(OC)cc12	n	62.4	n	n	n	n	n
COCC(=O)N1C[C@@H](C)[C@H](OC)CN(C)C(=O)c2cc(NC(=O)c3cc(C)on3)ccc2OC[C@H]1C	x	x	n	x	x	x	x
CSc1ccc(/C=C/C(=O)OCC(=O)NC2CCCCCC2)cc1	n	30	n	n	n	+	196
COc1ccc(S(=O)(=O)Nc2ccc3c(c2)C(=O)N([C@H](C)CO)C[C@H](C)[C@@H](CN(C)S(=O)(=O)c2c(C)noc2C)OCCCC[C@@H](C)O3)cc1	x	x	n	x	x	x	x
CCOC(=O)Nc1nnc(-c2ccccc2OC)s1	n	42.2	x	n	n	137.4	98.1
CN1C(=O)c2cc(NC(=O)c3ccc(F)cc3)ccc2OC[C@@H]2O[C@@H](CC(=O)O)CC[C@H]21	x	x	n	x	x	x	x
O=C1Nc2ccc(S(=O)(=O)NCC3CCCO3)c3cccc1c23 (configuration not stated)	n	50	n	n	n	47	31
O=Cc1ccc(-c2ccc(F)cc2)o1	n	n	n	n	n	x	x
Cc1c(C)c2ccc(OCC(=O)NCCN3CCOCC3)c(C)c2oc1=O	n	47	n	n	n	+	+
Cn1c(-c2ccc(N)cc2)nc2ccccc21	n	88	x	n	n	+	+
Cc1ccc(-c2cc(C(=O)N3CCCC(C(F)(F)F)C3)c3ccccc3n2)o1 (configuration not stated)	n	87	n	n	n	161	90
COc1cc(OC)cc(C(=O)N2CCCC(c3nc(-c4ccc(C)o4)no3)C2)c1 (configuration not stated)	n	31	n	n	n	n	n
C[C@H](CO)N1C[C@H](C)[C@@H](CN(C)S(=O)(=O)c2cccs2)Oc2ccc(NS(C)(=O)=O)cc2C1=O	x	x	n	x	x	x	x
COc1cccc(C(=O)Nc2ccc3c(c2)OC[C@@H](C)N(CC2CC2)C[C@H](C)[C@@H](OC)CN(C)C3=O)c1	x	x	n	x	x	x	x
Cc1cc(OCC(=O)N[C@@H](Cc2ccccc2)C(=O)O)c2c3c(c(=O)oc2c1)CCCC3	n	50.6	n	n	n	160.9	117.0
O=C(c1ccc(F)cc1)N1CCCCN2[C@@H](CO)[C@H](c3ccc(/C=C/c4ccccc4)cc3)[C@@H]2C1	x	x	n	x	x	x	x
CCCOc1ccc(-c2cn3ccccc3n2)cc1	n	30	n	n	n	55	38
CCOC(=O)N1CCN(C(=O)c2cn(C)c(=O)c3c2c2ccccc2n3C)CC1	n	41	x	n	n	128	108
O=C(Nc1nc(-c2cccc3ccccc23)cs1)c1ccc2c(c1)S(=O)(=O)c1ccccc1C2=O	n	n	n	n	n	x	x
CCc1nnc(NS(=O)(=O)c2ccc(N/C=C\C(=O)c3cccc(OC)c3)cc2)s1	n	n	n	n	n	x	x
CC(c1ccccc1)n1c(S(=O)(=O)O)nc2ccccc21 (configuration not stated)	n	n	n	n	n	x	x
CNC(=S)N1CCN(c2c(F)cc3c(=O)c(C(=O)O)cn(C4CC4)c3c2OC)CC1C (configuration not stated)	n	n	x	n	n	x	x
CCCCc1cc(=O)oc2cc(OCC(=O)NCc3ccccn3)c(Cl)cc12	n	n	n	n	n	x	x
COc1ccc(-c2cn3ccc4ccccc4c3n2)cc1	n	44	x	n	n	n	n
Cc1ccccc1/C=N/N=C1/NC(=O)CCS1	n	29	n	n	32	128	90
